Drawing on PubChem BioAssay (Tox21), this text covers Potency for 20 molecules.

A short description of assay [1]: qHTS assay to identify small molecule antagonists of the thyroid receptor (TR) signaling pathway - cell viability counter screen (AID 743064). Further: nearly all actives have a fitted effect of over 50% in size. Further: potency means the concentration at half of the fitted maximal effect. In a few lines: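 GH3.TRE-Luc cells, 4 h pre-plating; cpd + T3 1 nM final; 37 °C 23.5 h; CellTiter-Fluor 30 min; fluorescence read.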
Background: In qHTS, concentration-response curves come from the screen itself.

Assay [2] has as its system thyroid hormone receptor (rat, GH3 cells). As to the kind of experiment: qHTS assay to identify small molecule agonists of the thyroid receptor (TR) signaling pathway (AID 743066; calls by dose curve; further: potency means the concentration at half of the fitted maximal effect).
Assay [3] is described as follows: qHTS assay to identify small molecule antagonists of the estrogen receptor alpha (ER-alpha) signaling pathway - cell viability counter screen (AID 743074; calls by dose curve; further: nearly all actives have a fitted effect of over 45% in size).
Assay [4] deals with Estrogen receptor (Homo sapiens) (UniProt P03372). Description: qHTS assay to identify small molecule agonists of the estrogen receptor alpha (ER-alpha) signaling pathway (AID 743075; calls by dose curve; further: potency means the concentration at half of the fitted maximal effect).
Chain of Estrogen receptor (Homo sapiens) (P03372 whole entry, looked up): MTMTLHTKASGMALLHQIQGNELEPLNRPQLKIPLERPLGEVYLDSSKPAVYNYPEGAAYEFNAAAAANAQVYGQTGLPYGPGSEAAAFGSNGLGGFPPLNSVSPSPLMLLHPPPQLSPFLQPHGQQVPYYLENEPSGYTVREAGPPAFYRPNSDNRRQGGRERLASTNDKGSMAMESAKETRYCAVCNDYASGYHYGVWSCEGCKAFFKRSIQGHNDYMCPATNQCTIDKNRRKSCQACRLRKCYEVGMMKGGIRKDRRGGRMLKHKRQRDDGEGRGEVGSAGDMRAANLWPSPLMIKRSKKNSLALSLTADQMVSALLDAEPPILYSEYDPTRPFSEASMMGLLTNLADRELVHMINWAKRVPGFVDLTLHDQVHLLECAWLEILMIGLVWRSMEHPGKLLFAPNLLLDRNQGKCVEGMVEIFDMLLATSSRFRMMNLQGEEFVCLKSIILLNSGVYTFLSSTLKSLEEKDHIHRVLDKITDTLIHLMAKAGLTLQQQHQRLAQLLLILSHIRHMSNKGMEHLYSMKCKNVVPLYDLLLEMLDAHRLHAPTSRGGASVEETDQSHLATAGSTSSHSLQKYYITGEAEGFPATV
The nature of assay [5]: qHTS assay to identify small molecule antagonists of the estrogen receptor alpha (ER-alpha) signaling pathway using the BG1 cell line (AID 743080; calls by dose curve;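 further: BG1 cells stimulated with 17beta-estradiol alongside compound; nearly all actives have a fitted effect of over 25% in size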; further: potency means the concentration at half of the fitted maximal effect). An outline of the steps:
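BG1-Luc-4E2 cells (endogenous full-length ER-alpha, stable 4×ERE-luciferase) were starved 5 days in phenol-red-free medium with 10% charcoal-stripped FBS, plated 24 h, then given compound plus 17beta-estradiol for 21.5 h at 37 C; ONE-Glo luminescence read after 30 min.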

Assay [6] in a line: qHTS assay to identify small molecule antagonists of the estrogen receptor alpha (ER-alpha) signaling pathway using the BG1 cell line - cell viability counter screen (AID 743081).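 Further: compound given together with 17beta-estradiol as the ER stimulus; nearly all actives have a fitted effect of over 45% in size.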 Further: potency means the concentration at half of the fitted maximal effect.
Another assay concerns the target Aromatase (Homo sapiens) (UniProt P11511). As to the kind of experiment: qHTS assay to identify aromatase inhibitors (AID 743083). Further: nearly all actives have a fitted effect of over 55% in size.
In assay [7] the target is Estrogen receptor (Homo sapiens) (UniProt P03372). As to the kind of experiment: qHTS assay to identify small molecule agonists of the estrogen receptor alpha (ER-alpha) signaling pathway using the BG1 cell line (AID 743079). Further: nearly all actives have a fitted effect of over 20% in size. Further: potency means the concentration at half of the fitted maximal effect. To be noted: BG1Luc4E2 cells, ERE-luciferase agonist, 22 h; activation: at 70.3 µM (top of the series).
The target is the same in assay [8]. Description: qHTS assay to identify small molecule antagonists of the estrogen receptor alpha (ER-alpha) signaling pathway (AID 743069; active means well fitted curve in the direction sought with a large enough effect in the signal ratio in the repeat runs, not every such curve was filed as active; inconclusive means weak or mixed curves, or effect the other way; inactive means no such curve, though single readings can be large or run the other way; the % refers to the signal ratio). An outline of the steps: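 In this cell-based reporter format, GripTite HEK293 cells harbouring ER-alpha-UAS-bla were grown overnight with 2% charcoal-stripped FBS, dosed with DMSO-dissolved compounds, then challenged with 17beta-estradiol. After 18 hr at 37C, beta-lactamase activity was detected by FRET fluorescence.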

Assay [9] in a line: qHTS assay to identify small molecule antagonists of the thyroid receptor (TR) signaling pathway (AID 743065). Further: nearly all actives have a fitted effect of over 55% in size. In a few lines:
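GH3.TRE-Luc rat pituitary cells (two TREs driving luciferase) were dosed with compound, then stimulated with 1 nM T3 (final) for 23.5 h at 37 C. ONE-Glo luminescence was the read-out, with CellTiter-Fluor fluorescence as the cytotoxicity counter-screen.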

The source made the active and inactive calls. Unless noted, the call rests on the fitted dose curve; in most records, active means well fitted curve in the direction sought with a large enough effect in the repeat runs; inconclusive means weak or mixed curves; inactive means no such curve, though single readings can be large; an effect the other way counts as inactive or inconclusive. Non-standard residues stand in square brackets, D forms with d. Residues, ends and D or L forms follow the SMILES beside them. pGlu = O=C1CC[C@@H](C(=O)O)N1

Chain of Aromatase (Homo sapiens) (P11511 whole entry, looked up): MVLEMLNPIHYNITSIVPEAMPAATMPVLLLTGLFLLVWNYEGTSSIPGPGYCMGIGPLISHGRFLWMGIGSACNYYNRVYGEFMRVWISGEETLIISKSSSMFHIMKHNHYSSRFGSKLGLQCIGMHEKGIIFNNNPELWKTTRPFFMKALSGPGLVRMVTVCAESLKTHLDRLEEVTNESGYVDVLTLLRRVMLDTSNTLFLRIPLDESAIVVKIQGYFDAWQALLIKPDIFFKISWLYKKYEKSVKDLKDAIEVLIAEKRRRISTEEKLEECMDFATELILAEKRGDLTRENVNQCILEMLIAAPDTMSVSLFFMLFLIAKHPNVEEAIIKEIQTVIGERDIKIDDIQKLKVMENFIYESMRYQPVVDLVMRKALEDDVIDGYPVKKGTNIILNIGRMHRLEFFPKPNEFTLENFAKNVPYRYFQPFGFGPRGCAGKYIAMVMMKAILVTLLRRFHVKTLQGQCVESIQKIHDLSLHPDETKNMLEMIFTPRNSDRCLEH

For `COc1cc(C)c(/C=C/C(C)=C/C=C/C(C)=C/C(=O)O)c(C)c1C`, the Potency result in [1], in [3] and in assay [6] was “inactive” in each case. The Potency is 5.96 µM (active) in assay [2], 4.25 µM [inconclusive] (active) in assay [4] and 0.473 µM (active) in assay [5].

In the case of `NC(=O)OC[C@@H]1[C@H](NC(=O)/C(=N\OCC(=O)O)c2csc(N)n2)C(=O)N1S(=O)(=O)O`, the Potency result in assay [1], in [2], in assay [3] and in assay [6] was “inactive” in each case.

Regarding `CCC(=O)O[C@]1(C(=O)CCl)[C@@H](C)C[C@H]2[C@@H]3C[C@H](F)C4=CC(=O)C=C[C@]4(C)[C@@]3(F)[C@@H](O)C[C@@]21C`, the Potency entry (in assay [1]; in [2]; in assay [3]; in assay [6]; with Aromatase (Homo sapiens)) was “inactive” in each case.

As to `CO[C@H]1C[C@@H]2CC[C@@H](C)[C@@](O)(O2)C(=O)C(=O)N2CCCC[C@H]2C(=O)O[C@H]([C@H](C)C[C@@H]2CC[C@@H](OCCO)[C@H](OC)C2)CC(=O)[C@H](C)/C=C(\C)[C@@H](O)[C@@H](OC)C(=O)[C@H](C)C[C@H](C)/C=C/C=C/C=C/1C`, the values for the Potency in assay [1], in assay [5] and in assay [6] were 3.76 µM (active), 0.0047 µM (active) and 21.1 µM (active), respectively. Moreover, the Potency result in assay [2] and in assay [7] was “inactive” in each case.

With `O=C(O)[C@H](CC(=O)N1C[C@H]2CCCC[C@H]2C1)Cc1ccccc1`, the Potency entry in [1], in assay [2], in [8], in assay [4], in assay [5] and in assay [6] was “inactive” each time. Moreover, the Potency entry in the assay with Aromatase (Homo sapiens) is “inactive”. Also, the Potency in assay [7] was 33.5 µM (active).

`NC[C@@H]1O[C@H](O[C@H]2[C@@H](O)[C@H](O[C@@H]3[C@@H](O)[C@H](N)C[C@H](N)[C@H]3O[C@H]3O[C@H](CO)[C@@H](O)[C@H](O)[C@H]3N)O[C@@H]2CO)[C@H](N)[C@@H](O)[C@@H]1O`: the Potency entry (in [1]; in assay [8]; in [3]; in assay [4]; in assay [6]; in the assay with Aromatase (Homo sapiens)) was “inactive” throughout. For the same molecule, the Potency in assay [7] is 26.6 µM (active).

For the molecule `CC1(C)C2CC[C@]3(C)[C@H](C(=O)C=C4[C@@H]5C[C@@](C)(C(=O)O)CC[C@]5(C)CC[C@]43C)[C@@]2(C)CC[C@@H]1O[C@H]1O[C@H](C(=O)O)[C@@H](O)[C@H](O)[C@H]1O[C@@H]1O[C@H](C(=O)O)[C@@H](O)[C@H](O)[C@H]1O` (some centres undefined), the Potency entry (in assay [1]; in assay [2]; in assay [3]; in [6]; with Aromatase (Homo sapiens)) was “inactive” throughout.

`C/C=C(/CC[C@@H](C)[C@H]1CC[C@H]2C3=CC[C@H]4[C@H](C)[C@@H](O)CC[C@]4(C)[C@H]3CC[C@]12C)C(C)C`: the Potency result (in assay [1]; in [2]; in assay [3]; in assay [6]; with Aromatase (Homo sapiens)) was “inactive” throughout.

`CCSc1ccc2c(c1)N(CCCN1CCN(C)CC1)c1ccccc1S2`: the Potency result (in assay [1]; in assay [3]; in [6]; with Aromatase (Homo sapiens)) was “inactive” each time.

Turning to `O=[N+]([O-])O[C@@H]1CO[C@H]2[C@@H]1OC[C@@H]2O`, the Potency entry in [9], in assay [2], in assay [8], in assay [3], in assay [4] and in assay [7] was “inactive” each time. The Potency result in assay [5] and in [6] was “inactive” in each case.

Regarding `CC1=C[C@H](O)CC(C)(C)[C@H]1/C=C/C(C)=C/C=C/C(C)=C/C=C/C=C(C)/C=C/C=C(C)/C=C/C1=C(C)C[C@@H](O)CC1(C)C`, the Potency in [1] was 23.7 µM (active). In addition, the Potency entry (in assay [3]; in the assay with Aromatase (Homo sapiens)) was “inactive” each time.

Take `CC1=C(/C=C/C(C)=C/C=C/C(C)=C/C=C/C=C(C)/C=C/C=C(C)/C=C/C2=C(C)C[C@@H](O)CC2(C)C)C(C)(C)C[C@H](O)C1`: in [1], the Potency is 29.8 µM (active). Also, the Potency result in assay [3] and in assay [6] was “inactive” in each case.

Turning to `CN[C@@H]1[C@H](O[C@H]2[C@H](O[C@H]3[C@H](O)[C@@H](O)[C@H](N=C(N)N)[C@@H](O)[C@@H]3N=C(N)N)O[C@@H](C)[C@]2(O)CO)O[C@@H](CO)[C@H](O)[C@H]1O`, the Potency result (in [1]; in [3]; in [6]; in the assay with Aromatase (Homo sapiens)) was “inactive” in each case.

On to `CS(=O)(=O)OCC(O)C(O)COS(C)(=O)=O` (centres undefined), for which the Potency entry in assay [9], in assay [2], in assay [8], in assay [3], in assay [4] and in assay [7] was “inactive” each time. The Potency result (in assay [5]; in [6]; in the assay with Aromatase (Homo sapiens)) was “inactive” each time.

In the case of `FC(F)(F)C(F)(F)C(F)(F)C(F)(F)C(F)(F)C(F)(F)F`, the Potency entry in assay [9], in [2], in [8], in [3], in [4] and in assay [7] was “inactive” throughout. For the same molecule, the Potency entry (in assay [5]; in assay [6]; with Aromatase (Homo sapiens)) was “inactive” in each case.

`CCCCC[C@H](O)/C=C/[C@H]1[C@H](O)CC(=O)[C@@H]1CCCCCCC(=O)O`: the Potency entry (in [1]; in assay [3]; in assay [4]; in assay [7]; in assay [6]; in the assay with Aromatase (Homo sapiens)) was “inactive” each time.

With `CCc1ccc2c(c1)N(CC(C)CN(C)C)c1ccccc1S2` (centres undefined), the Potency in assay [1] was 11.9 µM (active). For the same molecule, the Potency entry in assay [3], in assay [4], in assay [7], in assay [5] and in [6] was “inactive” each time.

Take `CC1(C)S[C@@H]2[C@H](NC(=O)[C@H](NC(=O)N3CCN(S(C)(=O)=O)C3=O)c3ccccc3)C(=O)N2[C@H]1C(=O)O`: the Potency result in assay [9], in assay [2], in assay [8], in [3], in [4] and in assay [5] was “inactive” throughout. Moreover, the Potency result (in assay [6]; with Aromatase (Homo sapiens)) was “inactive” throughout. In addition, in assay [7], the Potency was 11.9 µM (active).

With `O=C(Cn1c(=O)sc2ccc(Cl)cc21)N1CCN(CCO)CC1`, the Potency result (in assay [1]; in assay [3]; in assay [6]; with Aromatase (Homo sapiens)) was “inactive” in each case.

For `CC[C@H](C)[C@H](NC(=O)[C@H](Cc1ccccc1)NC(=O)[C@H](C)NC(=O)[C@H](CC(=O)O)NC(=O)[C@H](CCCCN)NC(=O)[C@H](CO)NC(=O)[C@@H]1CCCN1C(=O)[C@@H]1CCC(=O)N1)C(=O)NCC(=O)N[C@@H](CC(C)C)C(=O)N[C@@H](CCSC)C(N)=O` ([pGlu]PSKDAFIGLM-NH2), the Potency entry (in assay [1]; in assay [3]; in [6]; with Aromatase (Homo sapiens)) was “inactive” in each case.
